Assay [1] can be described thus: NCI Yeast Anticancer Drug Screen. Data for the rad50 strain (AID 155).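 Also: 0% = growth of vehicle-only cultures of the same strain.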 To be noted: S. cerevisiae rad50 strain growth inhibition, active compounds read high. The method in brief: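 Genetically altered yeast (DNA repair pathway); compound treatment; growth inhibition vs vehicle ctrl.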
Assay [2] in a line: NCI Yeast Anticancer Drug Screen. Data for the mec2-1 strain (AID 157). To be noted: S. cerevisiae mec2-1 strain, active compounds read high. The method in brief:
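Growth inhibition is read against vehicle-treated controls after compound exposure of the mec2-1 yeast strain, which is defective in DNA damage repair or cell cycle control.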

Assay [3] is described as follows: NCI Yeast Anticancer Drug Screen. Data for the sgs1 mgt1 strain (AID 161).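 Also: 0% = growth of cultures given vehicle only.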 To be noted: S. cerevisiae sgs1 mgt1 strain, active compounds read high. Put shortly:
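Yeast cells carrying a defined DNA-repair defect were exposed to test compounds. Growth inhibition was measured relative to vehicle-treated controls.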

A short description of assay [4]: NCI Yeast Anticancer Drug Screen. Data for the cln2 rad14 strain (AID 165).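 Also: 0% = growth equal to vehicle treated cultures.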 To be noted: S. cerevisiae cln2 rad14 strain, active compounds read high. The method in brief: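 Growth inhibition, relative to vehicle-treated controls, is the read-out. The test organism is a yeast strain with defined genetic alterations, cln2 rad14.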
Assay [5] can be described thus: NCI Yeast Anticancer Drug Screen. Data for the bub3 strain (AID 167). To be noted: S. cerevisiae bub3 mutant strain, active compounds read high. The method in brief: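 Yeast carrying a defined mutation is treated with each compound, and growth is compared with that of vehicle-exposed cells to give inhibition.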
Assay [6] in a line: NCI Yeast Anticancer Drug Screen. Data for the mlh1 rad18 strain (AID 175). To be noted: S. cerevisiae mlh1 rad18 strain growth inhibition, active compounds read high. The method in brief:
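Cells of a genetically altered yeast strain, deficient in DNA damage repair, were treated with compound. Their growth was then compared with that of vehicle-treated cultures to give inhibition.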

The mark [7] stands for this setting: at 5.0 µM (retest, dose inferred, filed as 0.5).
Setting [8] is: at 50.0 µM (retest, dose inferred, filed as 5.0).

Each structure is given as a SMILES string. About 79,000 compounds went through this panel and 15% of them were active in at least one assay; those are over-represented in the sample as a whole. A number with no mark means an inactive call. Calls of active or inactive are those of the source. Rule as the data show it: active = growth inhibition above about 70%; inactive = the rest.

For the compound `CC(=O)N[C@H]1CCC2[C@@H]3CCC4=CC(=O)NCC[C@]4(C)C3CC[C@@]21C` (some centres not stated), the growth inhibition is 0% in assay [1] (setting [7]); 89% (active) in assay [1] (setting [8]); 56.5% in assay [1] (at 50.0 µM); -2% in assay [2] (setting [7]); 92% (active) in assay [2] (setting [8]); 46.6% in assay [2] (at 50.0 µM). Also, the growth inhibition in assay [3] (setting [7]) was -3%; in assay [3] (setting [8]), 58%; in assay [3] (at 50.0 µM), 56.4%; in assay [4] (setting [7]) it was -4%; in assay [4] (setting [8]) it was 78% (active); in assay [4] (at 50.0 µM), 69.5%. Moreover, the growth inhibition was 6% in assay [5] (setting [7]); 88% (active) in assay [5] (setting [8]); 96.2% (active) in assay [5] (at 50.0 µM); -2% in assay [6] (setting [7]); 85% (active) in assay [6] (setting [8]); 57.5% in assay [6] (at 50.0 µM).
As for `CCC(=S)N(C)O`, the growth inhibition in assay [1] (setting [7]) is 95% (active); in assay [1] (setting [8]), 96% (active); in assay [1] (at 50.0 µM), 66.5%; in assay [2] (setting [7]), 99% (active); in assay [2] (setting [8]) it was 98% (active); in assay [2] (at 50.0 µM), 50.9%. Further, the growth inhibition was 100% (active) in assay [3] (setting [7]); 98% (active) in assay [3] (setting [8]); 69% in assay [3] (at 50.0 µM); 98% (active) in assay [4] (setting [7]); 91% (active) in assay [4] (setting [8]); 45.1% in assay [4] (at 50.0 µM). For the same compound, the growth inhibition in assay [5] (setting [7]) is 100% (active); in assay [5] (setting [8]), 97% (active); in assay [5] (at 50.0 µM), 52%; in assay [6] (setting [7]) it was 98% (active); in assay [6] (setting [8]) it was 97% (active); in assay [6] (at 50.0 µM) it was 86.2% (active).
Take `O=[N+]([O-])c1cc(F)c(Sc2cc(Br)c([N+](=O)[O-])cc2F)cc1Br`: the growth inhibition in assay [1] (setting [7]) was 1%; in assay [1] (setting [8]), -16%; in assay [1] (at 50.0 µM), 8.85%; in assay [2] (setting [7]), -1%; in assay [2] (setting [8]) it was -8%; in assay [2] (at 50.0 µM), 9.55%. Besides, the growth inhibition was -1% in assay [3] (setting [7]); -7% in assay [3] (setting [8]); 3.05% in assay [3] (at 50.0 µM); 1% in assay [4] (setting [7]); -21% in assay [4] (setting [8]); 43.5% in assay [4] (at 50.0 µM). The growth inhibition was 6% in assay [5] (setting [7]); -3% in assay [5] (setting [8]); 28.9% in assay [5] (at 50.0 µM); 0% in assay [6] (setting [7]); -4% in assay [6] (setting [8]); 19.9% in assay [6] (at 50.0 µM).
`O=S(=O)(Nc1ccccn1)c1ccc(NCc2c3ccccc3nc3cc(Cl)ccc23)cc1`: the growth inhibition in assay [1] (setting [7]) is 0%; in assay [1] (setting [8]) it was 65%; in assay [1] (at 50.0 µM) it was 65.9%; in assay [2] (setting [7]), 4%; in assay [2] (setting [8]), 37%; in assay [2] (at 50.0 µM), 55.2%. For the same compound, the growth inhibition was -2% in assay [3] (setting [7]); 66% in assay [3] (setting [8]); 54.5% in assay [3] (at 50.0 µM); 6% in assay [4] (setting [7]); 36% in assay [4] (setting [8]); 31.9% in assay [4] (at 50.0 µM). Moreover, the growth inhibition in assay [5] (setting [7]) is 8%; in assay [5] (setting [8]) it was 76% (active); in assay [5] (at 50.0 µM), 34.8%; in assay [6] (setting [7]), 3%; in assay [6] (setting [8]), 52%; in assay [6] (at 50.0 µM) it was 71.8% (active).
As for `N=Nc1c(OC(=O)Nc2cccc(Cl)c2)[nH]c2ccccc12`, the growth inhibition in assay [1] (setting [7]) is 36%; in assay [1] (setting [8]), 99% (active); in assay [1] (at 50.0 µM), 98.7% (active); in assay [2] (setting [7]), 14%; in assay [2] (setting [8]), 99% (active); in assay [2] (at 50.0 µM) it was 98.8% (active). For the same compound, the growth inhibition in assay [3] (setting [7]) is 28%; in assay [3] (setting [8]), 99% (active); in assay [3] (at 50.0 µM), 99% (active); in assay [4] (setting [7]) it was 15%; in assay [4] (setting [8]), 99% (active); in assay [4] (at 50.0 µM), 98.2% (active). Besides, the growth inhibition is 1% in assay [5] (setting [7]); 99% (active) in assay [5] (setting [8]); 98.4% (active) in assay [5] (at 50.0 µM); 33% in assay [6] (setting [7]); 99% (active) in assay [6] (setting [8]); 99.1% (active) in assay [6] (at 50.0 µM).
Consider `O=C1CC2(CCN(CC3COc4ccccc4O3)CC2)C(=O)N1N1CCCCCC1` (configuration not stated), for which the growth inhibition is 51% in assay [1] (setting [7]); 66% in assay [1] (setting [8]); 77% (active) in assay [1] (at 50.0 µM); 33% in assay [2] (setting [7]); 41% in assay [2] (setting [8]); 70.4% (active) in assay [2] (at 50.0 µM). Also, the growth inhibition in assay [3] (setting [7]) was 62%; in assay [3] (setting [8]), 66%; in assay [3] (at 50.0 µM), 82.8% (active); in assay [4] (setting [7]), 78% (active); in assay [4] (setting [8]), 83% (active); in assay [4] (at 50.0 µM), 84% (active). The growth inhibition in assay [5] (setting [7]) is 48%; in assay [5] (setting [8]), 68%; in assay [5] (at 50.0 µM) it was 85.5% (active); in assay [6] (setting [7]) it was 37%; in assay [6] (setting [8]), 75% (active); in assay [6] (at 50.0 µM), 83.8% (active).
Take `Nc1nc(-c2ccc(Cl)cc2)cs1`: the growth inhibition in assay [1] (setting [7]) is -20%; in assay [1] (setting [8]), 94% (active); in assay [1] (at 50.0 µM), 98% (active); in assay [2] (setting [7]) it was 4%; in assay [2] (setting [8]) it was 91% (active); in assay [2] (at 50.0 µM), 97.4% (active). Further, the growth inhibition was 8% in assay [3] (setting [7]); 91% (active) in assay [3] (setting [8]); 98.2% (active) in assay [3] (at 50.0 µM); -44% in assay [4] (setting [7]); 92% (active) in assay [4] (setting [8]); 97% (active) in assay [4] (at 50.0 µM). In addition, the growth inhibition in assay [5] (setting [7]) was -29%; in assay [5] (setting [8]) it was 90% (active); in assay [5] (at 50.0 µM), 97.8% (active); in assay [6] (setting [7]) it was -30%; in assay [6] (setting [8]) it was 97% (active); in assay [6] (at 50.0 µM) it was 97.7% (active).
Consider `O=C(NNc1ncccn1)c1ccc(C(=O)NNc2ncccn2)cc1`, for which the growth inhibition in assay [1] (setting [7]) is -2%; in assay [1] (setting [8]), 99% (active); in assay [1] (at 50.0 µM) it was 2.75%; in assay [2] (setting [7]), 0%; in assay [2] (setting [8]), 100% (active); in assay [2] (at 50.0 µM), 2.1%. Moreover, the growth inhibition in assay [3] (setting [7]) was -3%; in assay [3] (setting [8]) it was 100% (active); in assay [3] (at 50.0 µM), 41.5%; in assay [4] (setting [7]) it was 7%; in assay [4] (setting [8]), 99% (active); in assay [4] (at 50.0 µM) it was -25.6%. For the same compound, the growth inhibition in assay [5] (setting [7]) is 3%; in assay [5] (setting [8]), 99% (active); in assay [5] (at 50.0 µM), -2.6%; in assay [6] (setting [7]) it was 2%; in assay [6] (setting [8]) it was 99% (active); in assay [6] (at 50.0 µM), 21.4%.
On to `N#Cc1cn(-c2c3ccccc3nc3ccccc23)c(=O)[nH]c1=O`, for which the growth inhibition in assay [1] (setting [7]) is 16%; in assay [1] (setting [8]), 67%; in assay [1] (at 50.0 µM) it was 58.4%; in assay [2] (setting [7]), -9%; in assay [2] (setting [8]) it was 52%; in assay [2] (at 50.0 µM), 39.9%. Moreover, the growth inhibition in assay [3] (setting [7]) was 3%; in assay [3] (setting [8]) it was 30%; in assay [3] (at 50.0 µM) it was 49.6%; in assay [4] (setting [7]), 21%; in assay [4] (setting [8]), 70% (active); in assay [4] (at 50.0 µM), 48.3%. For the same compound, the growth inhibition in assay [5] (setting [7]) is 15%; in assay [5] (setting [8]), 59%; in assay [5] (at 50.0 µM), 21.8%; in assay [6] (setting [7]), 14%; in assay [6] (setting [8]), 77% (active); in assay [6] (at 50.0 µM), 76.2% (active).

Source of the values: PubChem BioAssay (NCI).
